# KLF5 inh: suppresses KLF5 promoter-driven expression; DLD-1 KLF5 promoter-luciferase reporter, luminescence; inhibition, % at 5 µM; hit rate 0.23% among 290,000;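 active means inhibition above a per-plate limit of that plate's mean compound inhibition plus 3 SD, cut at about 60% in these data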;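 further: 0% = DMSO wells and 100% = LY294002 at 200 µM; higher means less KLF5 promoter-driven luciferase light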
# IEC-6 tox: IEC-6 cytotoxicity, counter-screen for KLF5 inhibitors | luminescence viability | inhibition, % at 5 µM | hit rate 0.78% among 290,000; in the data active means inhibition above about 22%;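 further: 0% = plate median of test compound wells and 100% = cytotoxic reference compound wells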
# Ba/F3 V617F tox: loss of viability in JAK2V617F-driven Ba/F3 cells | Ba/F3 EpoR-JAK2V617F viability, ATP luminescence | inhibition, % at 5.6 µM | hit rate 1.1% among 220,000;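 active means inhibition above the campaign mean plus 3 SD over all tested compounds, cut at about 24% in these data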;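 further: cytokine-independent growth of Ba/F3 cells driven by EpoR plus mutant JAK2; 0% = DMSO-treated cells and 100% = JAK inhibitor I control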
# BaF3 parental: parental Ba/F3 viability inhibition as JAK2V617F counter-screen; hit rate 1.1% among 220,000; AID 1486; inhibition, % at 5.6 µM; CellTiter-Glo ATP luminescence;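 active means inhibition above a per-campaign cutoff, the mean inhibition of all tested compounds plus 3 SD, cut at about 27% in these data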;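 further: 0% = DMSO wells and 100% = JAK Inhibitor I control wells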
# APP transl inh: APP translation inhibition; SH-SY5Y APP 5'UTR-luciferase reporter, luminescence; inhibition, % at 2 µM; hit rate 0.82% among 190,000; AID 1285;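 active means inhibition above a set limit, derived from the sample mean plus 3 SD, cut at about 45% in these data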
# aSyn 5UTR inh: MLPCN primary screen, SNCA 5' untranslated region; alpha-synuclein 5'UTR reporter, inhibitor activity; inhibition, % (tested at 7.5 µM); hit rate 0.82% among 300,000; in the data active means inhibition above about 60%;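 further: H4 neuroglioblastoma cells stably carrying SNCA 5'UTR luciferase fusion; 0% = DMSO wells and 100% = positive control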
# An asterisk follows results filed as active; nt = no result shown. This is a sample that favours compounds with a hit; in the whole collection about 2.2% have one here.
SMILES,KLF5 inh,IEC-6 tox,Ba/F3 V617F tox,BaF3 parental,APP transl inh,aSyn 5UTR inh
COc1cc(-c2ccc(=O)[nH]n2)ccc1OC(F)F,-15.2,-3.4,-1.8,-7.0,nt,86.7*
C=CCC1(CC=C)CCCN1C(=O)c1cc(COc2cncc(Cl)c2)on1,-7.3,7.6,nt,nt,nt,-27.7
Cc1ccc2[nH]c3c(c2c1)CN(C(=O)CN1c2ccc(F)cc2CCC1C)CC3 (configuration not stated),-12.2,1.8,0.7,94.5*,0.5,21.8
CCCCOc1ccc(N2C(N)=NC(N)=NC23CCCCC3)cc1,-24.6,6.1,nt,nt,nt,-7.1
Cc1ccc(-c2c[n+](Cc3ccc(Cl)cc3)c3n2CCC3)cc1,15.3,3.0,87.1*,73.3*,nt,-13.2
COc1ccc(-c2oc3cc(O)c(OC)c(O)c3c(=O)c2OC)cc1,nt,nt,nt,nt,nt,-45.5
COc1ccc(NC(=O)c2ccc(NS(=O)(=O)c3c(C)noc3C)cc2)cc1OC,-23.3,-13.4,-0.4,96.5*,18.5,-2.0
COc1ccc(/C=N/NC(=O)c2nc(-c3ccccc3)n(-c3ccccc3)n2)cc1,-16.4,-4.9,-1.4,3.0,11.9,26.3
CCc1cccc(C)c1NC(=O)C1CCCN1C(=O)NCc1ccccc1 (configuration not stated),-27.4,-5.5,nt,nt,nt,-10.6
CCCOc1ccc(C(=O)NNC(=S)NC(C)=O)cc1,-0.3,6.1,2.8,4.5,-4.1,67.7*
CCC(Oc1ccccc1)C(=O)Nc1ccccn1 (configuration not stated),1.9,-2.2,-2.1,88.7*,-35.0,-46.0
O=C(O)c1ccc(Cl)c(S(=O)(=O)NCC2CCCO2)c1 (configuration not stated),-21.6,-1.5,2.4,3.1,57.2*,-1.0
O=C(Nc1cccc(S(=O)(=O)Nc2ccc(Cl)cc2)c1)c1ccc(Cl)nc1,-8.3,13.0,41.5*,51.5*,1.6,-19.4
O=C(CSc1nc2[nH]ncc2c(=O)[nH]1)NCCc1ccccc1,3.3,1.2,-2.3,3.2,7.3,-1.5
COC(=O)Cn1cc(C(=O)OC)c2ccccc21,-20.9,-2.2,7.6,11.8,5.5,14.1
COc1ccc(-n2nc3c(c2NC(=O)C2CC(=O)N(c4ccccc4)C2)CS(=O)(=O)C3)cc1 (configuration not stated),-0.2,-10.9,nt,nt,nt,0.5
O=C(COC(=O)c1ccc(Cl)nc1)Nc1ccc2c(c1)OCO2,-10.7,-5.1,-2.1,6.7,-5.1,-10.2
CCOc1cnn(-c2cc(Oc3ccc(C)cc3)ncn2)c(=O)c1Cl,-21.2,-5.8,-0.9,6.0,74.3*,0.1
O=C(CC1C(=O)NCCN1Cc1ccccc1C(F)(F)F)NCCc1ccccn1 (configuration not stated),-12.7,8.1,0.8,80.0*,13.9,-15.0
O=C(Nc1cccc(C(F)(F)F)c1)c1cc(-c2ccc(F)cc2)on1,-7.6,1.8,1.9,7.8,-2.7,0.5
OCCNc1ncnc2c1cnn2Cc1ccccc1,-27.2,-2.5,nt,nt,nt,-3.3
COc1cccc(OCCCCCCN2CCOCC2)c1,-4.1,8.7,4.4,4.5,50.0*,-0.9
Cc1ccc(S(=O)(=O)N(Cc2c(F)cccc2Cl)C(=O)N2CCN(C)CC2)cc1,nt,nt,nt,nt,nt,7.4
Oc1ccc(-c2n[nH]c(C(F)(F)F)c2-c2ccccc2)c(O)c1,2.7,3.1,55.8*,77.9*,-4.7,-16.4
COc1ccc(-c2cc(C(=O)N3CCCC3)c3ccccc3n2)cc1,-45.5,6.7,nt,nt,nt,-49.3
SMILES,KLF5 inh,IEC-6 tox,Ba/F3 V617F tox,BaF3 parental,APP transl inh,aSyn 5UTR inh
Cc1nc(NC2=NCN(CC3CCCO3)CN2)nc2ccccc12 (configuration not stated),-18.4,3.2,37.6*,34.0*,3.7,nt
CC(C)CN(CC(C)C)C(=S)Nc1ccc(Cl)cc1,9.8,-1.3,33.2*,42.6*,4.2,-6.5
O=C1CCCc2nc3c(cc21)C(O)Oc1c-3ccc2ccccc12 (configuration not stated),-6.0,-1.9,-1.4,6.5,-157.4,-117.7
CC(C)n1c(SCC(=O)Nc2ccc(F)cc2)nnc1C1CC1,-19.2,-0.5,nt,nt,nt,-9.5
CN(C)CC(C(=O)c1ccccc1)c1ccccc1 (configuration not stated),-5.8,4.4,-1.1,-0.6,93.9*,-170.8
Cc1nc(NC2=NCN(C3CCCCC3C)CN2)nc2ccccc12 (configuration not stated),15.8,5.6,2.2,1.0,-8.2,nt
O=C1c2cccc3cccc(c23)C(=O)N1Cc1cccnc1,9.5,4.4,3.7,-4.1,nt,14.5
FC(F)Sc1ccc(-n2cc(-c3ccccc3)[n+]3c2CCC3)cc1,-10.9,-2.4,59.7*,69.0*,-17.3,-9.7
O=C(Nc1ccc(CN2CCCCC2)cc1)Nc1ccccc1Cl,-19.0,8.6,0.9,59.2*,-41.6,-90.1
C[n+]1c2n(c3ccccc31)N=C(c1cc(C(C)(C)C)c(O)c(C(C)(C)C)c1)CS2,28.9,17.7,98.6*,78.7*,29.9,68.5*
COC(=O)c1c(-c2ccc(C)cc2)csc1NC(=O)c1c(-c2ccccc2)noc1C,-14.4,-6.5,-1.2,4.7,-9.6,67.9*
CCc1ccccc1NC(=S)N(Cc1cccc(C)c1)c1cccnc1,-21.6,1.2,3.0,2.3,-26.8,9.4
CCCCCn1c(Sc2ncccn2)nc2c1c(=O)[nH]c(=O)n2C,-39.3,8.6,3.8,5.3,64.0*,33.7
CCCCC(=O)Nc1ccc(C(=O)N2CCC(C(=O)OCC)CC2)cc1,-10.7,2.4,-4.0,37.9*,2.6,18.3
Cc1ccc(NC(=O)C2CC3CCC2C3)c(Br)c1 (configuration not stated),-80.5,-3.2,nt,nt,nt,-110.2
CN(C)c1ccc(N=Nc2ccc(C(=O)O)cc2)cc1,59.5,-12.5,nt,nt,nt,64.0*
COC(=O)Cc1ccc(NC(=O)c2ccc(C(C)(C)C)cc2)cc1,40.4,5.2,-3.3,-0.9,84.0*,124.4*
CCNC(=O)C1Cc2cc(S(=O)(=O)N3CCCC3)ccc2N1C(C)=O (configuration not stated),-37.5,-1.5,nt,nt,nt,-6.2
CC(C)c1ccc(/C=C2\SC(=S)N(CCC(=O)NCCCn3ccnc3)C2=O)cc1,16.3,-4.5,nt,nt,nt,98.4*
S=C(Nc1ccccc1)N1CCCN1c1ccccc1,-35.8,0.2,24.1*,30.5*,nt,-8.9
CCCCN1CN(Cc2ccco2)CNC1=S,-8.7,1.2,1.9,4.9,15.1,-1.5
O=C(CC1N=C(Cc2ccccc2)NNC1=O)N/N=C/c1ccc([N+](=O)[O-])cc1 (configuration not stated),7.4,-3.3,-2.6,4.0,17.2,27.0
C(=N\Nc1ccc2ccccc2n1)/c1ccc2c(c1)OCCO2,58.1,4.5,-1.1,-1.2,-48.0,108.4*
CN(C)S(=O)(=O)N(CC(=O)Nc1ccc(F)c(F)c1)c1ccccc1,-58.3,-4.3,-8.5,0.4,58.6*,-3.5

# Screening results (PubChem BioAssay)
